# Source: PubChem BioAssay (NCI)
# About 83,000 compounds went through this panel and 20% of them were active in at least one assay; those are over-represented in the sample as a whole.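 Single-dose data. Exposure time 48 hours. Values below 10 considered active.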 Values without a mark were called inactive. Calls of active or inactive are those of the source.
# Experiments:
# Assay in all cases: NCI-60 one-dose screen, 48 h (100 = growth as untreated, 0 = no growth, -100 = all killed)
# Settings in all cases: 10 µM unless noted
# SK-MEL-2 melanoma = test system: SK-MEL-2 melanoma
# EKVX NSCLC = test system: EKVX NSCLC
# SN12C renal = test system: SN12C renal
# UO-31 renal = test system: UO-31 renal
# TK-10 renal = test system: TK-10 renal
# ACHN renal = test system: ACHN renal
# CAKI-1 renal = test system: CAKI-1 renal
# A498 renal = test system: A498 renal
# CCRF-CEM leukemia = test system: CCRF-CEM leukemia
# MOLT-4 leukemia = test system: MOLT-4 leukemia
Structure (SMILES),growth (SK-MEL-2 melanoma),growth (EKVX NSCLC),growth (SN12C renal),growth (UO-31 renal),growth (TK-10 renal),growth (ACHN renal),growth (CAKI-1 renal),growth (A498 renal),growth (CCRF-CEM leukemia),growth (MOLT-4 leukemia)
CC(C)(O)c1cn(CCCCN2C(=O)C(=O)c3ccccc32)nn1,101%,93.7%,102%,82.7%,108%,104%,93.9%,71.7%,101%,94.6%
CN1CCN(c2ccc3nc(-c4ccc(OCCCCN5CCN(CCCCN6C(=O)c7cccc8cccc(c78)C6=O)CC5)cc4)[nH]c3c2)CC1,79.2%,78.9%,73.8%,16.7%,88.4%,89%,33.1%,119%,26.2%,52%
O=c1c2c3c(sc2nc(N/N=C/c2cn(-c4ccccc4)nc2-c2ccc(Cl)cc2)n1Cc1ccccc1)CCCC3,103%,106%,127%,95.9%,129%,117%,98.9%,112%,109%,22%
Cc1ccc(O)c(N2C(=NCc3ccco3)NS(=O)(=O)c3cnccc32)c1,106%,101%,101%,91.2%,124%,106%,68.4%,109%,61.2%,87.9%
Cn1c(=O)[nH]c(=O)c2nc(CCC(=O)NCCC(=O)O)c(=O)[nH]c21,106%,106%,99.5%,86.6%,106%,101%,93.5%,114%,109%,106%
O=C1Nc2c(ccc(Cl)c2Cl)/C1=C\c1ccc(C(F)(F)F)cc1,91.4%,55.2%,79.7%,57.9%,96.4%,86.5%,65.9%,102%,6.78% (active),44.3%
CC1(C)CC[C@]2(C(=O)Nc3ccccn3)CC[C@]3(C)C(=CC[C@@H]4[C@@]5(C)C/C(=C/c6cccnc6)C(=O)C(C)(C)[C@@H]5CC[C@]43C)[C@H]2C1,63.9%,42.5%,32.6%,37.4%,68.9%,26.5%,36.3%,39.9%,20.9%,13.2%
COc1cccc(-c2nn(C(C)(C)C)cc2-c2ccnc(NCCCNS(=O)(=O)c3ccc(C)cc3)c2)c1,108%,100%,103%,85.3%,98.8%,102%,92.8%,94%,94.6%,103%
C=C(C)[C@@H]1CC[C@]2(C(=O)OC)CC[C@]3(C)[C@H](CC[C@@H]4[C@@]5(C)C/C(=C/c6cccc(I)c6)C(=O)C(C)(C)[C@@H]5CC[C@]43C)[C@@H]12,103%,94.6%,101%,85.2%,101%,90.8%,82%,116%,97.9%,95.8%
N=C(N)c1ccc(-c2ccc(-c3ccc4ccccc4c3)s2)s1,101%,51.8%,-62.2% (active),55.6%,19%,25.7%,59.2%,66.6%,-27.8% (active),-46.7% (active)
COc1ccccc1NS(=O)(=O)c1ccc2oc(SC(C)C)nc2c1,66.4%,55.9%,89.3%,73.5%,102%,151%,71.2%,91.4%,65%,69.6%
CCCOc1cc2ccccc2cc1C(=O)Nc1nc(NC)c2c(ccc3nccc32)[nH]1,-60.8% (active),-78.4% (active),-71.7% (active),-88.8% (active),-65.8% (active),-90.7% (active),-63.8% (active),-92% (active),-30.2% (active),-56.1% (active)
C[n+]1ccccc1/C=C/c1ccc2cccc(O)c2n1,103%,32%,91.8%,57.9%,109%,102%,57.3%,63.9%,103%,95.2%
Brc1ccc(-c2csc(Nc3ccccn3)n2)cc1,69.8%,70%,95.7%,75.8%,101%,217%,84.2%,91.3%,74.8%,82.6%
O=C(Nc1ccc(Cl)cc1)c1cc2cc(F)ccc2cc1O,6.39% (active),17%,7.85% (active),12.6%,17.7%,3.91% (active),12%,-43.4% (active),15.6%,7.89% (active)
C=CC(=O)Nc1cccc(-c2nc(SC)nc(Nc3cccc(OC)c3)c2C#N)c1,71.2%,72%,44.6%,42.3%,78.9%,45.7%,44.9%,9.73% (active),57.5%,39.5%
CC(=O)Nc1ccc(-n2c(O)c(/C=N/NC(=O)Cc3ccccc3Nc3c(Cl)cccc3Cl)sc2=S)cc1,113%,100%,104%,84.1%,112%,99.1%,84.9%,97.1%,96.7%,94.2%
CCOc1nc(-c2ccccc2)cc2c(O)c(C(=O)O)[nH]c(=O)c12,95.3%,98.2%,111%,87.1%,134%,100%,105%,119%,83%,92.4%
N#CCCN=Nc1c(O)[nH]c2ccc(F)cc12,101%,90.9%,101%,80.6%,108%,103%,84.8%,75.8%,107%,103%
COc1cc(/C=C/C(=O)c2ccc(O)c(CN3CCN(c4cc5c(cc4F)c(=O)c(C(=O)O)cn5C4CC4)CC3)c2)cc(OC)c1OC,66.2%,49.4%,38.2%,47.4%,107%,46.1%,54.7%,93%,9.83% (active),33.3%
CCCOc1ccc2nc(NC(=O)OC)[nH]c2c1,-1.33% (active),57.1%,23.2%,37.5%,35.7%,31.5%,51.7%,9.31% (active),7.62% (active),17.7%
COc1ccc(-c2nn(-c3ccc(Cl)cc3)cc2-c2nc3ccccc3[nH]2)cc1,101%,85.2%,85.7%,44.4%,91.2%,89.5%,92%,100%,99.9%,81.8%
Cc1nn(-c2ccc(F)cc2)c2ncnc(Nc3ccc(NC(=O)Nc4ccc(Cl)c(C(F)(F)F)c4)cc3)c12,-7.22% (active),43.9%,27.2%,40.1%,26.5%,3.49% (active),12.4%,37.9%,28.9%,26.4%
Cc1ccccc1COc1ccc(-c2ccnn2-c2ccc(Cl)cc2)cc1,39.2%,77%,67.6%,74.4%,83.8%,77.6%,59.7%,57.5%,42.4%,26.3%
Cc1cc(C)nc(SC2=C(Nc3cccc(Cl)c3C)C(=O)N(Cc3ccccc3)C2=O)n1,69.6% [30 µM],47.2% [30 µM],70.1% [30 µM],14.7% [30 µM],60.5% [30 µM],65.2% [30 µM],60.8% [30 µM],40.1% [30 µM],26.9% [30 µM],4.41% [30 µM] (active)
c1ccc(-c2c(-c3ccccc3)[n+](Cc3ccc4ccccc4c3)c(-c3ccc(-c4nc5ccccc5s4)cc3)n2Cc2ccc3ccccc3c2)cc1,-88.7% (active),-93.4% (active),-86.7% (active),-94.1% (active),-80.9% (active),-96.8% (active),-89.5% (active),-97.4% (active),-14.8% (active),-51.9% (active)
